# About 79,000 compounds went through this panel and 15% of them were active in at least one assay; those are over-represented in the sample as a whole. A number with no mark means an inactive call. The source made the active and inactive calls. Cut-off read from the data, not from the text of the source: active = growth inhibition above about 70%; inactive = the rest.
# Test: NCI Yeast Anticancer Drug Screen. Data for the rad50 strain (AID 155);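 note: 0% = growth of vehicle-only cultures of the same strain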
# Details: S. cerevisiae rad50 strain growth inhibition, active compounds read high
# Protocol: Growth inhibition of yeast strains with defined genetic alterations is measured as a screen for potential anti-cancer activity. Selected strains with alterations in DNA damage repair or cell cycle control were exposed to compounds and growth inhibition was measured relative to vehicle treated controls. The strain used in this assay is rad50
# [1] = at 5.0 µM (retest, dose inferred, filed as 0.5)
# [2] = at 50.0 µM (retest, dose inferred, filed as 5.0)
SMILES,growth inhibition (at 1.2 µM),growth inhibition (at 3.7 µM) [%],growth inhibition [1] [%],growth inhibition (at 11.0 µM) [%],growth inhibition (at 33.0 µM),growth inhibition [2],growth inhibition (at 50.0 µM),growth inhibition (at 100.0 µM)
c1ccc2c(c1)sc1nc3ccncc3nc12,79% (active),35,-55,61,76% (active),87% (active),90% (active),87% (active)
OCC(Cn1cncn1)(c1ccc(F)cc1F)n1cncn1 (stereo not given),34%,54,55,59,59%,77% (active),61.8%,60%
C=C1CC(Cn2cc(Br)c(=O)[nH]c2=O)(c2ccc(-c3ccccc3)cc2)OC1=O (stereo not given),3%,7,8,17,36%,98% (active),98.3% (active),92% (active)
O=C1C=CC(=Nc2ccc3c(c2)Cc2cc(NC(=O)C(F)(F)F)ccc2-3)O1,2%,7,44,20,55%,96% (active),82.4% (active),97% (active)
Cc1ccc(N)c(S)c1,-34%,-27,1,-4,91% (active),77% (active),10.4%,94% (active)

# — PubChem BioAssay (NCI)
